Bioassay records: PubChem BioAssay, National Center for Advancing Translational Sciences (NCATS)
POLH inh – qHTS for Inhibitors of Polymerase Eta | AID 588591, 2011 | recombinant Pol eta, fluorescent DNA replication assay | 390,000 tested, 1.2% active | Potency, µM (doses to about 114 µM), without a hit: at the top dose activity change, negative = inhibition, actives largely listed as inhibitors; further: on the % scale 0 is the no-effect control and ±100 the full control effect
Target sequence (Q9Y253 whole entry, looked up): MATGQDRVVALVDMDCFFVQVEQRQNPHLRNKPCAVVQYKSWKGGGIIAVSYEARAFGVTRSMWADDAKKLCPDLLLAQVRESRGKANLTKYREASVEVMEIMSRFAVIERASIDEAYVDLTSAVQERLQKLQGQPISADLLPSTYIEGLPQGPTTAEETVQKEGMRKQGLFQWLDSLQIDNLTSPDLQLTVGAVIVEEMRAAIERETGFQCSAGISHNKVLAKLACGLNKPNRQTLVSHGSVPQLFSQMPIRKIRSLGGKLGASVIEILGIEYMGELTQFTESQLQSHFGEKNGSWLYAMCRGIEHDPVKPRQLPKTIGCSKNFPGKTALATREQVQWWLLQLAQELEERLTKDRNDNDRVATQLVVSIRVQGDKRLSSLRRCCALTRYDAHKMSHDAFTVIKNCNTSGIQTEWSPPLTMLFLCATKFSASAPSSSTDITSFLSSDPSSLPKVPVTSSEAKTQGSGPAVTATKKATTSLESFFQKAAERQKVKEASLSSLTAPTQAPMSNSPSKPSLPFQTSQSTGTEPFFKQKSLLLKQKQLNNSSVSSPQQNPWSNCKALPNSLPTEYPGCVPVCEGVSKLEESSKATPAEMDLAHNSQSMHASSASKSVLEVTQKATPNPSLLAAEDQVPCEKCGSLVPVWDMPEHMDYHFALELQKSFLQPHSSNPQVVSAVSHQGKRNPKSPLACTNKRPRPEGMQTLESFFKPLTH
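Pol eta at 10 nM preincubated with compounds 15 min at room temperature; reaction started with fluorescent substrate (50 nM final) and read kinetically at 0 and 10 min.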
Pol iota inh – qHTS for Inhibitors of Polymerase Iota; DNA polymerase iota (Homo sapiens), Q9UNA4; Pol iota fluorescent replication assay, 10 min; Potency, µM (titrated, usually from 115 µM), inactives show at the top dose activity, negative = inhibition, most hits filed as inhibitors; 390,000 tested, 1% active
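Fluorescent replication assay read twice, at 0 min and 10 min after adding 50 nM (final) substrate. Enzyme (10 nM) and compounds were first incubated 15 min at room temperature; enzyme-free buffer wells were negative controls.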
L3MBTL1 inh – qHTS Assay for the Inhibitors of L3MBTL1. Lethal(3)malignant brain tumor-like protein 1 (Homo sapiens), Q9Y468. AlphaScreen L3MBTL1–H3K9me1 peptide binding. Potency, µM (highest dose often 57.1 µM), for the others: top-dose activity, negative = inhibition, most hits filed as inhibitors. 230,000 tested, 0.66% active; further: on the % scale 0 is the no-effect control and ±100 the full control effect; nearly all actives have a fitted effect of over 60% in size
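Displacement of a biotinylated histone H3(1-15) peptide monomethylated at Lys9 (75 nM) from L3MBTL1 (50 nM) was measured by AlphaScreen after a 30 min room-temperature compound incubation; cefsulodin titration served as intraplate control.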
POLK inh – qHTS for Inhibitors of Polymerase Kappa | DNA polymerase kappa (Homo sapiens), Q9UBT6 | Potency, µM (series often up to 107 µM), for inactives: at the top dose activity, negative = inhibition, actives largely listed as inhibitors | purified Pol kappa, fluorescent DNA synthesis assay, 10 min | AID 588579, 2011 | 400,000 tested, 0.53% active; further: on the % scale 0 is the no-effect control and ±100 the full control effect
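Here, compound and 10 nM enzyme are combined for 15 min at room temperature; adding 50 nM substrate (final) starts DNA synthesis, tracked by fluorescence at 0 and 10 min against buffer-only wells.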
Pol beta inh – qHTS Assay for Inhibitors of DNA Polymerase Beta. P06746. Pol beta primer extension/strand displacement, fluorescence kinetic. Potency, µM (series often up to 114 µM), inactives show at the top dose activity change, negative = inhibition, hits mostly inhibitors. 340,000 tested, 1.3% active. AID 485314, 2010; further: on the % scale 0 is the no-effect control and ±100 the full control effect
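Values derive from four-parameter Hill fits of normalized kinetic data: reads at 0 and 10 min following addition of 50 nM substrate to 10 nM Pol beta preincubated 15 min with compound.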
APEX1 inh – qHTS Assay for Inhibitors of the Human Apurinic/apyrimidinic Endonuclease 1 (APE1). DNA repair nuclease/redox regulator APEX1 (Homo sapiens), P27695. recombinant APE1, TAMRA/BHQ-2 abasic DNA cleavage fluorescence. Potency, µM (titrated, usually from 65.8 µM), for inactives: at the highest dose activity change, negative = inhibition, actives largely listed as inhibitors. 350,000 tested, 0.35% active. AID 2517, 2012;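 further: plate controls were vehicle for no effect and reference inhibitor for full effect; nearly all actives have a fitted effect of over 55% in size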
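Quantitative HTS: incision of a TAMRA/BHQ-2 double-stranded substrate bearing a tetrahydrofuran abasic site by 0.75 nM APE1 raises fluorescence. Substrate 50 nM final, added after 15 min compound preincubation at room temperature; progress as third-minus-first kinetic read difference.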
An asterisk follows results filed as active; ? = inconclusive; / = no result shown; ! = not confirmed by another sample; [ ] = another dose, or the depositor's remark. Hits are enriched below; roughly 2.5% of the tested compounds scored in any of these assays. The call rests on the fitted dose curve; in most records, active means well fitted curve in the direction sought with a large enough effect; inconclusive means small, poorly fitted or top-dose-only effect, or another doubt; inactive means no such curve, though single readings can be large; an effect the other way counts as inactive or inconclusive. Potency means the concentration at half of the fitted maximal effect.

SMILES	POLH inh	Pol iota inh	L3MBTL1 inh	POLK inh	Pol beta inh	APEX1 inh
N[C@@H](Cc1cc(CP(=O)(O)O)cc(-c2ccccc2Cl)c1)C(=O)O	/	/	/	21µM*	/	?
C[C@@H]1C(SC2Cn3cnc[n+]3C2)=C(C(=O)[O-])N2C(=O)[C@H]([C@@H](C)O)[C@@H]12 (some centres not stated)	/	/	/	-1%[60.1 µM]	/	/
COc1ccc2c(c1)c1c(c(=O)n(-c3ccccc3C)c(=O)n1Cc1c(F)cccc1Cl)n2C	-3%	17%	/	3%	12%	/
COc1ccc(NC(=O)CNc2ccccc2C(C)=O)cc1S(=O)(=O)N1CCOCC1	-11%	19%	11%	-15%	/	-1%
CCOc1ccc2[nH]c(C(=O)N/N=C/c3cc(OC)c(OC)c(OC)c3)cc2c1	?	-15%	/	-30%	13µM*	-1%
O=C(CCC(=O)Nc1ccccc1)N/N=C/c1ccncc1	7%	9%	23%	9%	20µM*	-3%
Cc1nc2c(C(=O)NCCc3ccccc3)c[nH]n2c(=O)c1Cc1ccc(F)cc1Cl	-30%	?	/	-22%	79µM*	/
Cc1cc(C(=O)N/N=C/c2cc(N=Nc3ccccc3)ccc2O)n[nH]1	-7%	2%	-17%	-3%	25µM*	-7%
COC(=O)c1ccc(N2NC(=O)/C(=C/c3ccc(OC)c(OC)c3)C2=O)cc1	8%	?	-6%	-10%	5%	1%
Cc1nc(CNS(=O)(=O)c2cccc(F)c2)cs1	5%	-29%	-2%	-5%	34%	-2%
Cc1ccc(C(=O)N/N=C\c2ccc(-c3ccc(Cl)cc3)o2)cn1	-14%	16%	-9%	-8%	2%	0%
CC(C)NC(=O)Nc1cccc2c1O[C@H](CN(C)C(=O)NC1CCCCC1)[C@H](C)CN([C@H](C)CO)C2=O	-12%	7%	1%	-9%	/	-3%
CC(=O)Nc1ccc(Nc2nc3c(S(=O)(=O)c4cccc(Cl)c4)nnn3c3ccsc23)cc1	79µM*	6%	/	-1%	39%	/
CC1=C(C(=O)OC(C)C)C(c2ccc(F)cc2)NC(=O)N1 (configuration not stated)	-11%	17%	4%	-4%	11%	2%
Cn1cc(-c2nc3cnc(N4CCNCC4)nc3n(C)c2=O)c2ccccc21	/	/	/	-14%[60.1 µM]	/	-7%
O=C(O)COc1ccccc1C(Nc1cccnc1)c1cc(Cl)c2cccnc2c1O (configuration not stated)	79µM*	?	/	?	-29%	-8%
CCCCCC1C(=O)CCC1CC(=O)O (configuration not stated)	/	/	/	-3%[60.1 µM]	/	0%
COc1ccc(-c2noc(CSc3nnc(-c4ccc(Cl)cc4)n3C)n2)cc1OC	-18%	26%	/	11%	24%	/
COc1ccc(C(=O)c2sc(Nc3ccccc3)nc2N)cc1OC	-8%	?	/	-9%	1%	-2%
C[C@H](Cc1ccc(O)c(O)c1)[C@@H](C)Cc1ccc(O)c(O)c1	3.2µM*	1.8µM*!	/	1.7µM*	0.79µM*	?
O=C(Nc1ccc2c(c1)OCCO2)c1cnn2c1NC(=C1CC1)C=C2C(F)F	/	/	/	/	/	22%
CCC(Sc1nc2ccsc2c(=O)n1Cc1ccc(C(=O)O)cc1)C(=O)Nc1ccc(C)c(Cl)c1 (configuration not stated)	79µM*	?	/	-30%	?	-5%
Cc1ccc(C(=O)Sc2cccccc2=O)cc1	-14%	?	/	-17%	40µM*	-14%
Nc1nc2[nH]c(=S)[nH]c2c(=O)[nH]1	/	6%	/	-8%	/	/
Cc1cc(-c2csc(NC(=O)c3ccc(=O)[nH]c3)n2)c(C)n1Cc1ccccc1	-14%	3%	?	-7%	20µM*	2%
SMILES	POLH inh	Pol iota inh	L3MBTL1 inh	POLK inh	Pol beta inh	APEX1 inh
Cc1ccc2nc(Cl)c(C3CC(c4ccco4)=NN3C(=O)CCCC(=O)O)cc2c1 (configuration not stated)	?	16µM*	-6%	35µM*	-4%	-8%
O=C1c2c(O)cccc2[C@H]([C@@H]2O[C@H](CO)[C@@H](O)[C@H](O)[C@H]2O)c2cc(CO)cc(O)c21	/	/	/	/	/	-3%
O=C(O)CCN1C(=O)/C(=C2\C(=O)N(Cc3ccccc3Cl)c3ccccc32)SC1=S	/	/	/	/	?	7.5µM*
Cc1c(C(=O)OCC(C)C)[nH]c2c1C(=O)CC(c1ccco1)C2 (configuration not stated)	32µM*	?	?	-27%	25µM*	?
Cc1cc(S(=O)(=O)NCC(c2ccc3c(c2)OCO3)N2CCOCC2)ccc1F (configuration not stated)	-14%	-8%	-12%	-5%	/	-15%
S=c1[nH]nc(-c2cc(-c3ccccc3)n[nH]2)n1/N=C/c1ccccc1	-1%	0%	/	-18%	2%	-10%
Nc1ccc(C(=O)Nc2ccc3nc(-c4cccnc4)[nH]c3c2)cc1	-15%	-15%	-1%	?	40µM*	-6%
COc1cccc(N2CC34C=CC(O3)C(C(=O)O)C4C2=O)c1 (configuration not stated)	14µM*	?	/	?	?	-8%
O=C(Cc1nnc(NC(=O)c2ccccc2)s1)N/N=C/c1ccc(O)cc1	-22%	?	-7%	-8%	25µM*	-34%
Cn1cc(C2=C(c3cn(CCCSC(=N)N)c4ccccc34)C(=O)NC2=O)c2ccccc21	/	89µM*	/	4%[60.1 µM]	/	-6%
C(=C\c1nccc2ccccc12)/c1ccc(N2CCOCC2)cc1	/	35%	/	-12%	/	/
COc1ccc(-c2cc3nc(C)c(CCC(=O)Nc4ccc(F)cc4F)c(C)n3n2)c(OC)c1	-24%	41%	/	-3%	-3%	/
CN(C)CCNc1ccc(CO)c2sc3ccc(O)cc3c(=O)c12	?	79µM*	/	?	/	/
O=C(Nc1ccc2nc(-c3ccco3)c(-c3ccco3)nc2c1)N1CCCC1	/	3.2µM*	/	32µM*	/	/
CN1C(=O)/C(=C/c2ccccc2OCc2ccc(C(=O)O)cc2)NC1=S	-15%	?	-7%	-13%	-1%	-5%
